dFosB act-1 – activators of mouse delta FosB homodimer | hit rate 0.99% among 340,000 | purified delta FosB, TAMRA-CDK5 oligo fluorescence polarization; percent of positive-control signal above neutral wells | activation, % at 25 µM;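 active means mean activation above about 17%, with every replicate also reaching it, limit read from the data, passing the limit was not always enough; inconclusive means only one of the two conditions met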
Target sequence (P13346 whole entry, looked up): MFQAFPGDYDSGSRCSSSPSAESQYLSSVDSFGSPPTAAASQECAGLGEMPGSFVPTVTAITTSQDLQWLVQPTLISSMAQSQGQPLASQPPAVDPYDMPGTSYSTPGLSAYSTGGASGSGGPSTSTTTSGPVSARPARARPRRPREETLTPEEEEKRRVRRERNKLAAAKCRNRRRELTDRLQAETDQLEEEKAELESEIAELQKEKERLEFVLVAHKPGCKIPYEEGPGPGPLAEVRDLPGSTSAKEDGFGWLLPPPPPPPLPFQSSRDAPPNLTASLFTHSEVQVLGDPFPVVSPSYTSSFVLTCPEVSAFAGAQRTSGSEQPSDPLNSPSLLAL
A1 inh – inhibitors of the anti-apoptotic protein A1, read as caspase activation. MEF A1-2A-BIM cells, Caspase-Glo 3/7 luminescence, 3 h; percent of clofoctol response, vehicle zero. caspase activation, % (test concentration not listed). hit rate 0.066% among 330,000. AID 2462;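 active means over half of replicate activation scores above 10%, or exactly half above 10 with the replicate mean above 10; inconclusive means replicate mean below 10 yet half the replicates above 10; inactive means over half of replicates below 10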
GSIS activator – GLuc luminescence reporter in INS-1E cells, primary screen for activators of glucose-dependent secretion of insulin; INS-1E GLuc reporter insulin secretion, 2-3 h; activation, % at 16.6 µM; hit rate 0.61% among 370,000; AID 743287;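 active means lowest replicate activation of at least 40%, so every replicate reaches that level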
Vif inh – blocks HIV Vif function; HEK293T cells, Vif self-association by quenched fluorescence, imaging, 24 h; hit rate 0.35% among 340,000; inhibition, % at 7.49 µM; AID 602346; in the data active means inhibition above about 50%, passing the limit was not always enough; inconclusive means no clear call, values can overlap the other calls; inactive means below about 31%
Neddyl block – inhibitors of human cullin neddylation; P61081+Q13564; TR-FRET cullin neddylation, biochemical; inhibition, % at 25 µM; hit rate 0.58% among 360,000; in the data active means inhibition above about 36%
dFosB act-2 – delta FosB (mouse) homodimer activation; shares compounds with dFosB act-1; AID 588690; activation, % at 24.9 µM; 2,400 tested, under 10 active; purified delta FosB, TAMRA-CDK5 oligo fluorescence polarization; normalised: neutral wells 0, positive control 100;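 active means highest replicate activation at or above 34% and every replicate reaching that threshold; inconclusive means meets only one of the two criteria; inactive means meets neither criterion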;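 further: higher polarization means more probe DNA bound by delta FosB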
Each line names hits and unclear results; the compound was inactive in the other large screens (follow-up assays come after a bar, where shown). Compounds with a hit are over-represented: about 1.9% of the library has one in this group of screens.

O=C(Cn1nnc(-c2ccccc2F)n1)Nc1ccc2c(c1)OCCO2	none
COc1ccc(C)c2sc(NC(=O)c3cccc(N4C(=O)CCC4=O)c3)nc12	dFosB act-1 53 (not shown: Neddyl block) | dFosB act-2 inactive
CO[C@H]1CN(C)C(=O)c2ccc(NC(=O)c3cccc(Oc4ccccc4)c3)cc2OC[C@@H](C)NC[C@@H]1C	none (no result: dFosB act-1, A1 inh, Vif inh, Neddyl block)
O=C(Nc1ccc(Oc2ncnc3cc(Cl)ccc23)nc1)Nc1cccc(C(F)(F)F)c1	dFosB act-1 40 (no result: GSIS activator) | dFosB act-2 inactive
CCCNC(=O)C[C@@H]1CC[C@@H]2[C@H](COC[C@H](O)CN2C(=O)CC)O1	none (no result: dFosB act-1, A1 inh, Vif inh, Neddyl block)
COc1ccc(CN2C[C@H](O)COC[C@H]3O[C@@H](CC(=O)N4CCc5ccccc5C4)CC[C@@H]32)cc1	none (no result: dFosB act-1, A1 inh, Vif inh, Neddyl block)
c1ccc(OCCOCCOc2ccccc2)cc1	none (no result: A1 inh, GSIS activator)
CCOc1ccc(NC(=O)CC2C(=O)N(c3ccc(OC)c(Cl)c3)C(=S)N2C2CC2)cc1 (stereo not drawn)	dFosB act-1 28 | dFosB act-2 inactive
COc1ccc(C(=O)Nc2ccc(-c3nnn(CC(=O)NCc4ccco4)n3)cc2)cc1	dFosB act-1 46 (not shown: Neddyl block) | dFosB act-2 inactive
O=C(Nc1cccc(S(=O)(=O)N2CCCCC2)c1)c1c2c(nc3ccccc13)CCN(Cc1ccccc1)C2	dFosB act-1 52 (no result: GSIS activator) | dFosB act-2 inactive
c1ccc2nc3ccccc3nc2c1	none (no result: GSIS activator)
CC(C)NC(=O)N(C)C[C@H]1Oc2cc(C#C[C@H](C)O)ccc2S(=O)(=O)N([C@H](C)CO)C[C@H]1C	none (no result: dFosB act-1, A1 inh, Vif inh, Neddyl block)
CCCN(CC(=O)Nc1ccc(F)c(F)c1F)C(=O)CCc1nc2ccccc2c(=O)[nH]1	dFosB act-1 40 | dFosB act-2 inactive
O=C(COc1ccccc1Cl)Nc1cc(Cl)ccc1O	dFosB act-1 22 (no result: A1 inh) | dFosB act-2 inactive
COc1cc2[nH]c(=O)n(Cc3ccc(C(=O)N4CCC(N5CCCCC5)CC4)cc3)c(=O)c2cc1OC	dFosB act-1 34 (no result: GSIS activator) | dFosB act-2 inactive
CCN(CC(=O)Nc1c(F)cccc1F)C(=O)CCc1nc2ccccc2c(=O)[nH]1	none (no result: Vif inh)
CCOc1cccc(C(=O)N(Cc2ccco2)C2CCS(=O)(=O)C2)c1 (stereo not drawn)	none (no result: GSIS activator)
CCCOc1ccc(-c2nnn(CC(=O)Nc3cccc(C(=O)OC)c3)n2)cc1	none (no result: GSIS activator)
CCCN1[C@H](C(=O)N(C)C)[C@@H](CO)[C@@H]2Cn3c(ccc(-c4ccccc4OC)c3=O)[C@@H]21	none (no result: dFosB act-1, A1 inh, Vif inh, Neddyl block)
CN(CC(=O)Nc1ccccc1C(F)(F)F)C(=O)CCc1nc2sc3c(c2c(=O)[nH]1)CCCC3	dFosB act-1 23 | dFosB act-2 inactive
C[C@@H]1CCCCO[C@H](CN(C)S(=O)(=O)c2ccc(F)cc2)[C@H](C)CN([C@H](C)CO)C(=O)c2cc(NS(C)(=O)=O)ccc2O1	none (no result: dFosB act-1, A1 inh, Vif inh, Neddyl block)
CC(=O)c1cccc(NC(=O)c2cc(-c3ccc(F)cc3)on2)c1	dFosB act-1 25 | dFosB act-2 inactive
O=S(=O)(Nc1ccc(-c2ccc3nncn3n2)cc1)c1ccc(Cl)s1	none
O=C(Cn1nc(C(=O)O)c2ccccc2c1=O)Nc1cccc(S(=O)(=O)N2CCCCCC2)c1	dFosB act-1 32 (no result: GSIS activator) | dFosB act-2 inactive
Cc1cc(C)c(C#N)c(SCC(=O)Nc2nnc(-c3ccccc3)s2)n1	dFosB act-1 39 (no result: GSIS activator) | dFosB act-2 inactive
CCOc1cc2[nH]c(=S)n(Cc3ccc(C(=O)NCCN(CC)CC)cc3)c(=O)c2cc1OCC	dFosB act-1 25 | dFosB act-2 inactive
Cc1ccc(-c2nnn(CC(=O)N(Cc3ccccc3)C(C(=O)NC3CCCC3)c3ccncc3)n2)o1 (stereo not drawn)	dFosB act-1 33 (no result: A1 inh, GSIS activator) | dFosB act-2 inactive
CCc1nccn1CCC(=O)N1CCc2c([nH]c3ccccc23)C1CC(C)C (stereo not drawn)	none (no result: Vif inh)
O=C(Nc1ccc2c(c1)COC2=O)c1ccc(Cl)c(Cl)c1	dFosB act-1 38 | dFosB act-2 inactive
CCCC(=O)Nc1ccc2c(c1)C(=O)N(C)[C@@H]1CC[C@H](CC(=O)NCC3CC3)O[C@H]1CO2	none (no result: dFosB act-1, A1 inh, Vif inh, Neddyl block)
O=C(O)c1ccc(Nc2cc(Cl)c3nonc3c2[N+](=O)[O-])cc1	none
COc1ccc(NC(=O)Nc2ccc3c(c2)C(=O)N([C@@H](C)CO)C[C@H](C)[C@H](CN(C)C(=O)Nc2ccccc2)O3)cc1	none (no result: dFosB act-1, A1 inh, Vif inh, Neddyl block)
O=C(c1ccncc1)N1C[C@H]2[C@@H](c3ccccc31)[C@H](CO)N2C(=O)Nc1ccccc1Cl	none (no result: dFosB act-1, A1 inh, Vif inh, Neddyl block)
Cc1ccc(CNC(=O)c2nnn(CC(=O)Nc3cc(C)cc(C)c3)c2N)cc1	dFosB act-1 88 | dFosB act-2 inactive
O=C(COc1ccccc1Cl)Nc1ccc(NC(=O)c2ccco2)cc1	dFosB act-1 21 (not shown: Neddyl block) | dFosB act-2 inactive
CCCNC(=O)[C@H]1[C@H](CO)[C@H]2Cn3c(ccc(C4=CCCC4)c3=O)[C@@H]1N2CCC(F)(F)F	none (no result: dFosB act-1, A1 inh, Vif inh, Neddyl block)
Cc1cccc(NC(=O)c2cc(-c3cccnc3)nc3c(C)cccc23)n1	dFosB act-1 55 | dFosB act-2 inactive
COc1cccc(-c2nnn(CC(=O)Nc3cc(OC)c(NC(=O)c4ccco4)cc3OC)n2)c1	dFosB act-1 17 (not shown: GSIS activator, Vif inh, Neddyl block) | dFosB act-2 inactive
O=C(CN1C(=O)c2ccccc2C1=O)Nc1ccccc1	dFosB act-1 24 | dFosB act-2 inactive
O=C(NCC[C@@H]1CC[C@H](NS(=O)(=O)Cc2ccccc2)[C@H](CO)O1)C1CCOCC1	none (no result: dFosB act-1, A1 inh, Vif inh, Neddyl block)
CCOc1ccc(CCN2C(=S)N([C@@H](Cc3ccc(O)cc3)CN3CCCC3CN3C(=S)NC[C@@H]3Cc3ccc(O)cc3)C[C@@H]2CC(C)C)cc1 (stereo partly drawn)	dFosB act-1 88 (no result: A1 inh, GSIS activator) | dFosB act-2 inactive
CCc1csc(N2[C@@H](C#N)[C@@H](c3ccc(C4=CCCC4)cc3)[C@@H]2CO)n1	none (no result: dFosB act-1, A1 inh, Vif inh, Neddyl block)
Nc1c(Cl)ncnc1N1CCCC1	none
C[C@@H]1CN([C@@H](C)CO)C(=O)c2cc(NS(=O)(=O)c3cccs3)ccc2O[C@@H]1CN(C)S(=O)(=O)c1cccs1	none (no result: dFosB act-1, A1 inh, Vif inh, Neddyl block)
COc1ccc(/C=N\NC(=O)c2cc(OCC(F)(F)F)ccc2OCC(F)(F)F)cc1	dFosB act-1 18 (no result: GSIS activator) | dFosB act-2 inactive
Cc1nnc(NC(=O)c2ccc(-c3cccc(C(F)(F)F)c3)o2)s1	dFosB act-1 30 (no result: GSIS activator) | dFosB act-2 inconclusive
COc1cccc(Nc2nc(N)c([N+](=O)[O-])c(NCc3ccccc3)n2)c1	dFosB act-1 51 | dFosB act-2 inactive
Cc1nc2ccccn2c1C(=O)CSc1ccccc1Cl	none
O=C(Nc1ccc(Cl)cc1)Nc1ccc(-c2cnco2)cc1	dFosB act-1 39 | dFosB act-2 inactive
C[C@H](CO)N1C[C@H](C)[C@@H](CN(C)S(=O)(=O)c2cn(C)cn2)Oc2c(NC(=O)Cc3ccccc3)cccc2C1=O	none (no result: dFosB act-1, A1 inh, Vif inh, Neddyl block)
